Measurements from the supplement of paper PMC11006884.
Of roughly 6,500 targets only a part is listed; those with a hit were picked by preference. About 2% of all pairs of compound and target were hits.

compound: COC(=O)C#Cc1ccccc1 [methyl 3-phenylpropiolate]; test: log2 ratio of iodoacetamide-alkyne labeling of the cysteine site, DMSO over compound (competition); higher = stronger covalent engagement of the cysteine by the compound, active = 1 or more; settings: 500 µM; treatment time 1 h; system: HEK293T cell lysate
Procedure, shortened: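 Three replicates, each with duplicate channels, were prepared from HEK293T lysate (2 mg/mL) treated with vehicle or electrophile at 500 µM for 1 h at ambient temperature. Iodoacetamide alkyne was then applied for 1 h, and samples were clicked to sCIP-TMT reagents, pooled, trypsin-digested overnight at 37 °C, enriched on streptavidin, acid-eluted and analysed on Orbitrap Eclipse LC-MS/MS with FAIMS, with FragPipe quantification. The log2 competition ratio per cysteine is the mean control-channel divided by the mean compound-channel reporter intensity. Cysteines quantified in only one replicate were left out.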

Chain of UniProt P50395 (P50395 whole entry): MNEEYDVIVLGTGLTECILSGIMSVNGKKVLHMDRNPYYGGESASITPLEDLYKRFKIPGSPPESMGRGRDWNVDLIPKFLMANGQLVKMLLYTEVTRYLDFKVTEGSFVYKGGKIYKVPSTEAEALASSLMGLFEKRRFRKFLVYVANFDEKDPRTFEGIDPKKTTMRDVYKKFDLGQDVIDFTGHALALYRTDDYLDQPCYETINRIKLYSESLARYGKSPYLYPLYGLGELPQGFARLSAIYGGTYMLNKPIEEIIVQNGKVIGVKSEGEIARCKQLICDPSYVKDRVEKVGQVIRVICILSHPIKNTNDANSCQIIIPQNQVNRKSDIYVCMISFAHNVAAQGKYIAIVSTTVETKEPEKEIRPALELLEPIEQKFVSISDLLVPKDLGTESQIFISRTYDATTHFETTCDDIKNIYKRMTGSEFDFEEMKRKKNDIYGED
Chain of UniProt P23246 (P23246 whole entry): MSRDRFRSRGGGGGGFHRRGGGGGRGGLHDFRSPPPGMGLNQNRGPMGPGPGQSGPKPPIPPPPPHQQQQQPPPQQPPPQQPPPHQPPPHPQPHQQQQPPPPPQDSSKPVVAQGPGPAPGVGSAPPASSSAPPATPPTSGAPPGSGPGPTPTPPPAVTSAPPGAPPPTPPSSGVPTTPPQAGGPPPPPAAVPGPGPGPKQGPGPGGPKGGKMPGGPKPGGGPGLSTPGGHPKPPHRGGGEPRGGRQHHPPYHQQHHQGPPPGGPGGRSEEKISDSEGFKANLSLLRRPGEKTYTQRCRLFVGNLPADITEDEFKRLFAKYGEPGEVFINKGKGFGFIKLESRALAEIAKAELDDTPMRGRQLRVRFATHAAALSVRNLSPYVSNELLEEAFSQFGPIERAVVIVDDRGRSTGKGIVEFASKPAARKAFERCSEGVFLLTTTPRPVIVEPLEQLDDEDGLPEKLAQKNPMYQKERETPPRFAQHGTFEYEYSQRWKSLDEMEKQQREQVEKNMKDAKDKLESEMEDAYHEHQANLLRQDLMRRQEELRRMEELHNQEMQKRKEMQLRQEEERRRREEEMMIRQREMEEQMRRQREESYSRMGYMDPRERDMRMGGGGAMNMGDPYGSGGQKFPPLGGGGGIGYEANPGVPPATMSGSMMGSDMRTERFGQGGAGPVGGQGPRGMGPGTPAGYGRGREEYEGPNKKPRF
Chain of UniProt P18085 (P18085 whole entry, looked up): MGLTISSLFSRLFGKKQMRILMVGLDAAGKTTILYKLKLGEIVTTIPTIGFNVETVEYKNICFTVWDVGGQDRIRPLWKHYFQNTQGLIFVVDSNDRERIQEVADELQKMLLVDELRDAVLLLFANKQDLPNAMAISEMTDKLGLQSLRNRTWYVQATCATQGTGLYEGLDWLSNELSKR
Chain of UniProt O95819 (O95819 whole entry, looked up): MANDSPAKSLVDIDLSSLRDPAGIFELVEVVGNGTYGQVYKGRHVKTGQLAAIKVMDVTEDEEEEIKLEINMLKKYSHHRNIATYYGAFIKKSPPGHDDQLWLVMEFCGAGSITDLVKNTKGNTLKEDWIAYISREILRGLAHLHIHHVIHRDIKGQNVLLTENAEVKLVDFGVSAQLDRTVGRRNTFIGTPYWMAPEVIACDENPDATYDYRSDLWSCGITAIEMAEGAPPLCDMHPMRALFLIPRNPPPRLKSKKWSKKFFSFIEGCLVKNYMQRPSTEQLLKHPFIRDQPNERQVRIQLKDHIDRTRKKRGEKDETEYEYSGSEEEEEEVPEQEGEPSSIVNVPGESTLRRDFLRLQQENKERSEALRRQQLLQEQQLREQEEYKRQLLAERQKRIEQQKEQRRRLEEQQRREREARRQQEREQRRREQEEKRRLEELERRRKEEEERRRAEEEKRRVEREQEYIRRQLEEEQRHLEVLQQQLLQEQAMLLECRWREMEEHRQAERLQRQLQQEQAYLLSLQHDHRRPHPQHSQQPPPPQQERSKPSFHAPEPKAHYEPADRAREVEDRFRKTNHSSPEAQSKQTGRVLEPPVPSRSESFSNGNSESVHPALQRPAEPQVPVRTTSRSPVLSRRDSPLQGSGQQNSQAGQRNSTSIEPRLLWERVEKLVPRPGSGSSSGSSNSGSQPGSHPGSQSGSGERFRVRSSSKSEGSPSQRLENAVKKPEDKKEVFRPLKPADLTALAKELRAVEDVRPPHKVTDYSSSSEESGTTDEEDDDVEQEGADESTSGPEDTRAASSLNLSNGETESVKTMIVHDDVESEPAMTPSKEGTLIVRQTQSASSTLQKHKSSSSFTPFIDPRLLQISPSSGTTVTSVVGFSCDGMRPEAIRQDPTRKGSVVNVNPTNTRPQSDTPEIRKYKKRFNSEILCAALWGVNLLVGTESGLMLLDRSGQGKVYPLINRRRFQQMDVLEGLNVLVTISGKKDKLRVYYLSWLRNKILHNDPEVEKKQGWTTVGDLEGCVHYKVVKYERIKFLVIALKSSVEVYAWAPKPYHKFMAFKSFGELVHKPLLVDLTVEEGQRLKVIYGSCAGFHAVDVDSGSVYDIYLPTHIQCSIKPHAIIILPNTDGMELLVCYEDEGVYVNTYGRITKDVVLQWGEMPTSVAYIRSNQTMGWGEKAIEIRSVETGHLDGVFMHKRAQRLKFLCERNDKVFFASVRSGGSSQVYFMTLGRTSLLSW
Chain of UniProt P51970 (P51970 whole entry): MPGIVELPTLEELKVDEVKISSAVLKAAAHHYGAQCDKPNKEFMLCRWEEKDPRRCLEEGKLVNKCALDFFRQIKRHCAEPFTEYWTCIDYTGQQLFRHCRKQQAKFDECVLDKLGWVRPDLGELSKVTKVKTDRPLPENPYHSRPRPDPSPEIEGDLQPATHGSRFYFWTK
Chain of UniProt P45880 (P45880 whole entry, looked up): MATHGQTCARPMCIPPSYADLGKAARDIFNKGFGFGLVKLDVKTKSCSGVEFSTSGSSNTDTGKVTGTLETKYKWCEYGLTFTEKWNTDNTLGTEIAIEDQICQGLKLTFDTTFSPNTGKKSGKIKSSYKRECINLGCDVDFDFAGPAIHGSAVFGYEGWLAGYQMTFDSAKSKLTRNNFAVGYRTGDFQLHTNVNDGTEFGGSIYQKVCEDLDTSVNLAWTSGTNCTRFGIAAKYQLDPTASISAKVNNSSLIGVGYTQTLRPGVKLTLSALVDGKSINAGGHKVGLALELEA
Chain of UniProt P05141 (P05141 whole entry, looked up): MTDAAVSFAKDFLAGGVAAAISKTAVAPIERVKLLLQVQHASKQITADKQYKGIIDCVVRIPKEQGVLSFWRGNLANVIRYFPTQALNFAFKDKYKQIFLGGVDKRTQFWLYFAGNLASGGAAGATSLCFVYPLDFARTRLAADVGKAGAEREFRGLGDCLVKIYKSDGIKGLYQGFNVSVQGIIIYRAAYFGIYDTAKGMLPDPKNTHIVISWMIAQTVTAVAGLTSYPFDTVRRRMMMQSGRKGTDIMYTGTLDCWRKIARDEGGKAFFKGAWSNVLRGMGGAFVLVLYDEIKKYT
Chain of UniProt P17987 (P17987 whole entry, looked up): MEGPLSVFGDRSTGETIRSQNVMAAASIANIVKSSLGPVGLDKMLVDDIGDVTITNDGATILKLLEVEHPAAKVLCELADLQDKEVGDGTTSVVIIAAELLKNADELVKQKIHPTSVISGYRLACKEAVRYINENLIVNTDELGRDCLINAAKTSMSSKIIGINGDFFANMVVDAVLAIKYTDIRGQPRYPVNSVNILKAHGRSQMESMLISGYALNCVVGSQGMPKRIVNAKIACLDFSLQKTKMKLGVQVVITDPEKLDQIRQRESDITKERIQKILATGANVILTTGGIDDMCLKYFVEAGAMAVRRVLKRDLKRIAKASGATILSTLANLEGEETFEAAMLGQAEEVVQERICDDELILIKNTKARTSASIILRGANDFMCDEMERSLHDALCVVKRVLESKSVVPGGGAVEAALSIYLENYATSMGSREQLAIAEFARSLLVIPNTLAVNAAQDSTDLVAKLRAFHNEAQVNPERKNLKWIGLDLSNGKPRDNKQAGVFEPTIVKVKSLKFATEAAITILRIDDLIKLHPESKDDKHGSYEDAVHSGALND
Chain of UniProt P12277 (P12277 whole entry): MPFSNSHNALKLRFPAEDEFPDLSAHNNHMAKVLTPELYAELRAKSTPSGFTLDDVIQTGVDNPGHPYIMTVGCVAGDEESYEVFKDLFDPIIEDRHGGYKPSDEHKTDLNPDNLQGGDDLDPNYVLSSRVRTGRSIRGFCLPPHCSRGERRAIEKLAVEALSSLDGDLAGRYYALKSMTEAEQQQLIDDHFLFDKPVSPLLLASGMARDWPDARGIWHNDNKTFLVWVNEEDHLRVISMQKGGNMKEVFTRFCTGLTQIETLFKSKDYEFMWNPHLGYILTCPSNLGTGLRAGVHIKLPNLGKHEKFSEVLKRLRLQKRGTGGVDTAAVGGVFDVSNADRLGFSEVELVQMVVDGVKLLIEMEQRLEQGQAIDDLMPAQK
Chain of UniProt P46109 (P46109 whole entry, looked up): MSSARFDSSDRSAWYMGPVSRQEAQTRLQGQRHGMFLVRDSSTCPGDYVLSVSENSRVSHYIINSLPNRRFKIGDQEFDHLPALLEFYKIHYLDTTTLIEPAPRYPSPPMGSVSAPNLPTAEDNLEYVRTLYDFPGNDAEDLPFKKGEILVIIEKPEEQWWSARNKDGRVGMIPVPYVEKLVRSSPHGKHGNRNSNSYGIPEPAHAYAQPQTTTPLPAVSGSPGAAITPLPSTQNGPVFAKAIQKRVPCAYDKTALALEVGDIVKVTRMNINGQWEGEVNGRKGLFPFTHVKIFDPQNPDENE

log2 ratio of iodoacetamide-alkyne labeling, active:
CRKL C249 (UniProt P46109) 1.61, NDUFA8 C110 (UniProt P51970) 1.12, VDAC2 C210 (UniProt P45880) 1.39

log2 ratio of iodoacetamide-alkyne labeling, inactive:
TCP1 C218 (UniProt P17987) 0.0267, ARF4 C62 (UniProt P18085) -0.015, UniProt P14618_C49 -0.193, SLC25A5 C160 (UniProt P05141) 0.177, ETFB C71 (UniProt P38117) 0.579, SFPQ C297 (UniProt P23246) -0.122, ETFB C42 (UniProt P38117) 0.207, SSB C18 (UniProt P05455) -0.139, CKB C283 (UniProt P12277) 0.217, MAP4K4 C202 (UniProt O95819) 0.624, GDI2 C202 (UniProt P50395) -0.0158, TCEA1 C271 (UniProt P23193) -0.116
